# About 10,000 (3%) of roughly 330,000 compounds were called active.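 The calls were made as follows: active = inhibition of at least 50% at 8 µM in the primary screen; inactive = the rest.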 For the sample, actives were picked, then their nearest neighbours and some compounds at random.
# Target: Protein Mdm4 (Homo sapiens) + E3 ubiquitin-protein ligase Mdm2 (Homo sapiens) (UniProt O15151+Q00987)
# Experiment: disruptors of Mdm2/MdmX RING complex – cell-based, luminescence, split luciferase, SaOS-2, uHTS, primary screen (AID 485346)
# Settings: SaOS-2 split-luciferase Mdm2/MdmX complementation, at 8 µM, stronger effect = higher value
# Sequence of Protein Mdm4 (Homo sapiens) + E3 ubiquitin-protein ligase Mdm2 (Homo sapiens) (O15151 whole entry, looked up): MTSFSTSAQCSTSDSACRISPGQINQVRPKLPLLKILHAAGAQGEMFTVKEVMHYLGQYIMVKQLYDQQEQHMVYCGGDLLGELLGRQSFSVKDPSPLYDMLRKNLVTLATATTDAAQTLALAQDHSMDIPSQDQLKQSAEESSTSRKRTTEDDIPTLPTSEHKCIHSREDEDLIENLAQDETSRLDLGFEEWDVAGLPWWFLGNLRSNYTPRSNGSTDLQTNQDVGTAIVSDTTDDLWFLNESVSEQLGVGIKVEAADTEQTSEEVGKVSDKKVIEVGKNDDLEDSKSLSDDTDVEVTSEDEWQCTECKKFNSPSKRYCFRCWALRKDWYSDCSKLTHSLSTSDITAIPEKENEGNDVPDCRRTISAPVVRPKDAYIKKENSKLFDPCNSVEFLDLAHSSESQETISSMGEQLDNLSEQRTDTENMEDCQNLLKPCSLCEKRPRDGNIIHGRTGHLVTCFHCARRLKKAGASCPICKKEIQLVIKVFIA
# Sequence of Protein Mdm4 (Homo sapiens) + E3 ubiquitin-protein ligase Mdm2 (Homo sapiens) (Q00987 whole entry, looked up): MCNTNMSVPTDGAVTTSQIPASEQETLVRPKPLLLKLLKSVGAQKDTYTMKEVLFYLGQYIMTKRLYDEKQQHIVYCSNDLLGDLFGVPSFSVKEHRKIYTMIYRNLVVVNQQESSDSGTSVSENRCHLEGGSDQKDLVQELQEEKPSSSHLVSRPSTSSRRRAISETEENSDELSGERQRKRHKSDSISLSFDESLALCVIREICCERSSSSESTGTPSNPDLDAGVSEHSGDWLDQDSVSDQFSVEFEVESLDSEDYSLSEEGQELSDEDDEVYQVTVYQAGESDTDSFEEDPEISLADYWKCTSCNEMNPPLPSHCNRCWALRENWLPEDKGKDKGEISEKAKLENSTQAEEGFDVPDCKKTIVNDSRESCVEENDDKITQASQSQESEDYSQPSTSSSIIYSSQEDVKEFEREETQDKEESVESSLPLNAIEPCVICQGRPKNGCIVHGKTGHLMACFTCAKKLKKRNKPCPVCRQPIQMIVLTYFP
row,Compound,inhibition
1,Cn1c(=O)[nH]c(=O)c2c1nc(NCCCn1ccnc1)n2Cc1cccc(Br)c1,34.5% (inactive)
2,O=C(/C=C/c1ccc(Cl)cc1)Nc1ccc(S(=O)(=O)Nc2ncccn2)cc1,0.48% (inactive)
3,CCCCn1c(N)c(N(CC)C(=O)/C=C/c2ccco2)c(=O)[nH]c1=O,15.3% (inactive)
4,C=CCN(CC=C)C(=O)CN1C(=O)c2ccccc2C1=O,11.2% (inactive)
5,Cc1c(C)n(Cc2ccc(Cl)cc2)c2ccc(C(=O)NCCCN3CCOCC3)cc12,45.2% (inactive)
6,O=C(c1nnc(-c2ccc(Cl)cc2)o1)C1CCCC1,-34.3% (inactive)
7,O=C(CCCN1C(=O)/C(=C/c2cccs2)SC1=S)Nc1ccc(O)cc1,62.6% (active)
8,COc1ccc(NC(=O)CN(C)C(=O)c2cccc(S(=O)(=O)N3CCN(c4ccccc4)CC3)c2)cc1,17% (inactive)
9,CC(C)(C)n1ncc2c(=O)n(Cc3c(Cl)cccc3Br)cnc21,10.5% (inactive)
10,CCN=c1sc(C(=O)Nc2ccccc2)c(C)n1CC,18.2% (inactive)
11,Cc1noc(C)c1S(=O)(=O)N(C)C[C@H]1Oc2c(NC(=O)Nc3ccc4c(c3)OCO4)cccc2C(=O)N([C@H](C)CO)C[C@@H]1C,23.1% (inactive)
12,COc1ccc(OCC(=O)Nc2ccc(NC(=O)c3ccco3)c(C)c2)cc1,-0.739% (inactive)
13,CSc1nnc(NC(=O)c2nc(S(=O)(=O)Cc3ccc(C)cc3)ncc2Cl)s1,98.2% (active)
14,CCCC[C@@H]1CN=C(N)N1CCc1cccc(F)c1,-13.6% (inactive)
15,CC(=O)N1C(=O)/C(=C2\SC(=S)N(NC(=O)c3ccc(O)cc3)C2=O)c2ccccc21,-4.31% (inactive)
16,O=C(COC(=O)c1ccncc1)Nc1ccc2c(c1)OCO2,-1.34% (inactive)
17,CN(C)CCCN(C(=O)c1ccc(S(=O)(=O)N2CCCCCC2)cc1)c1nc2cc3c(cc2s1)OCCO3,52.3% (active)
18,CCN(C(=O)CSc1nnnn1-c1ccc(OC)cc1)C1CCS(=O)(=O)C1 (stereo not drawn),-4.86% (inactive)
19,COc1ccc2cc(C3=CC(=O)C[C@H](c4ccc5c(c4)OCO5)C3)ccc2c1,3.41% (inactive)
20,Cc1cc(C)nc(SCC(=O)N(C)C)n1,-9.55% (inactive)
21,CCOCCCNC(=O)C1(O)c2cc(Br)ccc2NC(=O)N1c1ccc(C)c(C)c1 (stereo not drawn),18.7% (inactive)
22,COC(=O)c1sc(-c2ccc(C(C)(C)C)cc2)cc1NC(=O)/C=C/C(=O)O,59.5% (active)
23,C=CCNc1cnn(-c2ccc(C)cc2)c(=O)c1Cl,-8.88% (inactive)

# From PubChem BioAssay AID485346 (Sanford-Burnham Center for Chemical Genomics, 2010)
